Consider 101 compounds from ChEMBL document CHEMBL3988442, “University of Dundee, Small-Polar-MMV Screening Library” (2021).

SMILES strings stand for the structures. About 13,000 (27%) of roughly 48,000 compounds showed an effect of 50% or more. The list shows a part of the results.

For the experiment, the system named is Wolbachia pipientis. Put plainly: Anti-Wolbachia Cell-Based Screen. It counts as functional. On the set-up: scale not given: in the data most compounds retested in dose-response had high values. Particulars: 5 µM.
On to `NC(=O)C1CCN(c2cncc(-n3cccn3)n2)CC1`, for which the “Percent Effect” value is recorded as 4.657%.
The value for `CN(C)C(CNC(=O)NCCc1cccc(O)c1)c1ccco1` (stereo unspecified) was 7.876%; that for `Cc1noc(C)c1C(=O)N(C)C(C)c1ccc(S(C)(=O)=O)cc1` (stereo unspecified) was -13.22%.
As for `CCCN1CC2(CCN(c3ccc(C(C)=O)cn3)CC2)CC1C(=O)O` (stereo unspecified), the “Percent Effect” value is on record as 10.16%.
Under `CCc1ccccc1OC1CN(C(=O)CN(C)Cc2ccncc2)C1` stands 0.8406%.
Under `CN(C)[C@@H]1CN(C(=O)CCc2ccccc2)[C@@H]2CCCO[C@H]12.O=C(O)C(F)(F)F` stands 98.44%.
Under `CC(=O)N1CCN(CC(N)=O)CC(COc2ccccc2)C1` (stereo unspecified) stands 106.5%; under `Cc1noc(CCCC(=O)N2CCNC(=O)C2)n1`, -6.568%; under `CCc1nc(C2CCCN2CC(=O)Nc2sc(C)c(C)c2C)no1` (stereo unspecified), -4.711%.
For the compound `CC(C)Nc1nc2c(cc1C(=O)NCC1CC1)CCNCC2.O=C(O)C(F)(F)F.O=C(O)C(F)(F)F`, the “Percent Effect” value stood at -11.9%.
For the compound `Cc1n[nH]c(C)c1CCC(=O)N[C@@H]1CCC[C@@H](Oc2ccccc2)[C@@H]1O`, the “Percent Effect” value came out at 124.4%.
The value for `CCN(CC(=O)Nc1cc(C(C)(C)C)no1)Cc1ccc(Cl)s1` was 1.082%; that for `CCc1nc(C)c(C(=O)N2CCNCC2C(=O)NCc2ccncc2)o1` (stereo unspecified) was -5.393%; that for `Cc1csc(NC(=O)C2(C)CN(C)CCO2)n1` (stereo unspecified) was 103.9%.
For the compound `Cl.Cn1ccnc1CNC(=O)c1cnc(C2CCNCC2)cn1`, the “Percent Effect” value worked out at 74.03%.
Under `CCOc1ccc(CC(CNC(=O)c2ccc(C)s2)C(N)=O)cc1` (stereo unspecified) stands -16.33%; under `O=C(NCc1ccccc1CO)Nc1ccc2c(c1)CCO2`, 11.78%.
With `c1ccc(-c2noc(C3CCN(CCn4cccn4)CC3)n2)cc1`, the “Percent Effect” value was 4.986%.
With `O=C(NC1CC(=O)N(C2Cc3ccccc3C2)C1)c1ccsc1` (stereo unspecified), the “Percent Effect” value was -4.544%.
The value for `c1csc(-c2nc(CNC3CCc4ncnn4C3)co2)c1` (stereo unspecified) was -0.5039%; that for `CCN(CC)C(=O)c1ccn(COc2ccccc2)n1` was -3.664%; that for `CO[C@@H]1CN(S(=O)(=O)c2cn(C)cn2)[C@@H]2CCCO[C@@H]21.O=C(O)C(F)(F)F` was 7.147%.
Under `CN(CCCc1cc(-c2ccc(F)cc2)n(C)n1)CC(N)=O` stands 124.4%; under `O=C(c1ccoc1)N1CCOCC2(CCN(Cc3cccs3)C2)C1` (stereo unspecified), 98.93%; under `Cc1nccc(-c2ccccc2)c1C(=O)N1CC[C@](C)(O)[C@H](C)C1`, -6.254%.
The value for `COc1ccccc1C(C)CC(=O)N1CCN(S(N)(=O)=O)CC1` (stereo unspecified) was 6.973%; that for `O=C(Cn1nc2c(cc1=O)CCCC2)N[C@@H](Cc1ccccc1)C(=O)O` was 3.393%.
For `Cc1ccc(N2CC3(CCN(c4nccs4)C3)C2)nn1`, the “Percent Effect” value stood at -7.178%.
Under `CC(=O)N1[C@H](CN(C)C)C[C@@H]2CN(C(=O)Cc3cccs3)CC[C@@H]21.O=C(O)C(F)(F)F` stands 96.5%; under `COc1ccc(S(=O)(=O)N2CCN(C)c3ncccc3C2)cc1.O=C(O)C(F)(F)F`, 100.8%; under `Cn1cc(CN2CCC3(C2)CN(Cc2ccsc2)C3)cn1.O=C(O)C(F)(F)F.O=C(O)C(F)(F)F`, -10.11%.
Under `COCc1nc2cc(NCc3csc(C)n3)ccc2o1` stands -10.85%; under `COc1ccccc1CN1C[C@@H](F)[C@@H](OCc2nc3cnccc3[nH]2)C1`, -3.752%.
With `Fc1ccc2[nH]c(C3CCCN3CCc3ccccn3)nc2c1` (stereo unspecified), the “Percent Effect” value is reported as 17.03%.
Under `CC(C)(C)c1ncc(C(=O)NCCNC(=O)c2cccs2)s1` stands 110.8%.
Under `Cc1cc(C(=O)N2CCC(c3nccn3Cc3ccncc3)CC2)no1` stands -16.29%.
Under `COc1ccc(OCc2nc(C(=O)N3C[C@H](O)[C@@H](N(C)C)C3)co2)cc1` stands -35.76%; under `COc1ccc(CCNC(=O)C2CCOC2)c(Cl)c1` (stereo unspecified), -19.93%; under `CCc1nc(C)sc1CN1CC[C@](O)(CC)[C@H](O)C1`, 116.1%.
Turning to `Cc1cc(CNC(=O)C2CCN(CC(N)=O)CC2)cc(C)n1`, the “Percent Effect” value worked out at 2.597%.
On to `CC(C)(C)n1cc(CNC2CCN(C(=O)c3ccoc3)CC2)cn1.Cl`, for which the “Percent Effect” value was 4.064%.
Under `Cc1cnc(-c2nc(O)c3c(n2)CN(C(=O)C2CCCO2)CC3)cn1` (stereo unspecified) stands 141.1%; under `Cc1ccc(N2CCCC(NCc3ccsc3)C2)nn1` (stereo unspecified), -6.53%; under `CC(C)N1CCC(CC(=O)N2CCN(Cc3nccn3C)CC2)CC1`, 103.8%.
The value for `O=C(Cc1ccc2c(c1)OCO2)N1CCN(c2ccccc2Cl)C(=O)C1` was 2.346%.
The value for `CCc1ccc(C(=O)NCCCC2(C3OCCO3)CCOCC2)cc1` was -33.3%.
Consider `COc1ccc(C(=O)NC2CCN(c3ncccn3)CC2)cc1F`, for which the “Percent Effect” value is 13.96%.
Take `COc1ccccc1CN1CC(O)CN(C(=O)OCC(C)C)CC1=O` (stereo unspecified): the “Percent Effect” value is listed as 126.7%.
Under `Cc1cc(N(Cc2ccccn2)C2CC2)n2nc(C(F)(F)F)nc2n1` stands 23.9%.
As to `Cc1c(-c2cccs2)nn2c(O)c3c(nc12)CN(C(=O)C1CC1)C3`, the “Percent Effect” value was found to be 98.04%.
Under `CCN(CCn1cccn1)Cc1nc(-c2cc(F)ccc2F)oc1C` stands -20.47%; under `Cc1cccc(C2CCCN(C(=O)CN3CCOC3=O)C2)c1` (stereo unspecified), -2.013%.
With `CN(C)C(=O)[C@@H]1CCO[C@@H]2CCN(c3ncccn3)C[C@H]21`, the “Percent Effect” value is 1.087%.
The value for `Cc1nn(C)cc1-c1ccnc(N(C)Cc2noc(C(C)C)n2)n1` was 1.029%.
The value for `CC(=O)N1CCN(CCNc2ncc(Br)cc2C)CC1` was 3.175%.
Under `Cc1occc1C(=O)N1CCC2(CCCN(Cc3cccs3)C2)C1.O=C(O)C(F)(F)F` (stereo unspecified) stands -3.04%; under `COc1ccccc1CN1CCCC2(Cc3ccccc3CNC2=O)C1` (stereo unspecified), 121.9%; under `COc1ccc(F)cc1C(C)NC(=O)c1nnc(C)s1` (stereo unspecified), 1.178%.
`Cc1ccccc1NC(=O)N1CC[C@@H]2CN(CC(C)C)S(=O)(=O)[C@@H]2CC1`: the “Percent Effect” value is -60.79%.
Turning to `CC(C)n1nc2c(cc1=O)CN(c1nc3ccccc3s1)CC2`, the “Percent Effect” value is 8.102%.
For `Cc1nn2c(N3CCS(=O)(=O)CC3)cc(-c3ccccc3)nc2c1C`, the “Percent Effect” value is -7.306%.
Under `COc1cccc(-n2cc(-c3ccnc(N[C@H](CO)C(C)C)n3)cn2)c1` stands 4.852%; under `c1ccc(Cn2ccnc2CNC2CCCOc3ccccc32)cc1` (stereo unspecified), -11.7%; under `COc1cc(CC2CC(C(N)=O)=NO2)cc2c1OCO2` (stereo unspecified), 107.2%.
The value for `Nc1nccnc1C1CN(Cc2ccc(OCC(=O)O)cc2)CCO1` (stereo unspecified) was 171.8%.
`N#CC1COCCN1S(=O)(=O)c1ccc(F)c(Br)c1` (stereo unspecified): the “Percent Effect” value is recorded as -8.72%.
Under `Cc1ccc(CN2CCCn3cnc(COCC4CC4)c3C2)o1.O=C(O)C(F)(F)F` stands 8.584%; under `COc1cc(CN(Cc2ccccn2)CC(C)C)cc2c1OCO2`, -37.75%.
`COc1ccc(C)cc1NC(=O)Nc1cnc(N2CCOCC2)nc1`: the “Percent Effect” value was determined as 156.3%.
The value for `CN(C)C(=O)C1CCC2(CCN(C(=O)Nc3cccc(F)c3)CC2)O1` (stereo unspecified) was 98.46%.
The value for `COC(=O)NCC(=O)NC1CC(C)(C)Cc2oc(C)cc21` (stereo unspecified) was -2.578%.
`CCc1nc(CN(C)C2CCN(CCn3cc(C#N)cn3)C2)no1` (stereo unspecified): the “Percent Effect” value worked out at 10.97%.
Under `CCOCCCn1c(NC(=O)c2scnc2C)nc2ccccc21` stands 25.92%; under `CCn1cc(NC(=O)C2CCN(CC(=O)NC3CCCC3)CC2)cn1`, 91.7%.
Under `O=C(NCC1CCOC1)c1csc(-c2ccco2)n1` (stereo unspecified) stands 5.751%; under `Cc1ccc(C(=O)NCCCN2CCOCC2)c(Cl)c1`, -7.154%; under `O=C(NCC1(O)COCCN(Cc2cccc(O)c2)C1)c1cnccn1` (stereo unspecified), 119.9%.
`CN1CCN(C(=O)c2cnsn2)c2ccc(F)cc21`: the “Percent Effect” value was 79.94%.
Take `O=C(O)[C@@H]1CN(C2CCCC2)C[C@H]1C1CC1`: the “Percent Effect” value is listed as -8.244%.
For `COc1ccc(-n2ccc(C(=O)NCCN3CCCCC3)n2)cc1`, the “Percent Effect” value was 102.6%.
As to `Cc1ncc(CNC(=O)CCc2ccccc2F)c(C2CCCN2C)n1` (stereo unspecified), the “Percent Effect” value is 94.99%.
For the compound `Cc1cnn(CCNC(C)C(=O)NCCc2cccs2)c1` (stereo unspecified), the “Percent Effect” value was 5.747%.
For `CS(=O)(=O)Cc1cccc(CNS(=O)(=O)c2ccc(F)c(F)c2)c1`, the “Percent Effect” value is -9.477%.
Under `CCSCCC(=O)NC1CCN(C(C)c2ccccc2)CC1` (stereo unspecified) stands -12.67%.
The value for `Cc1cnn(CC2CCCN2Cc2nnc(C(C)C)o2)c1` (stereo unspecified) was 94.36%; that for `Cc1ccc(CN2CC[C@@H]3[C@@H](CO[C@H]3CN(C)C)C2)o1.O=C(O)C(F)(F)F.O=C(O)C(F)(F)F` was -16.8%; that for `COc1ccccc1OCc1cc(C(=O)N2CC(O)C2)n[nH]1` was -12.52%.
Under `COc1cc(C2(C(=O)NC3CCN(C4CC4)CC3)CC2)ccc1C` stands -9.965%; under `CSc1ccc(C(C)NC(=O)c2cc(C)on2)cc1` (stereo unspecified), -17.95%.
As for `Cc1ccc(C(=O)N2C[C@@H]3CCN(c4cccnc4)C[C@@H]3C2)cn1.O=C(O)C(F)(F)F`, the “Percent Effect” value was 4.1%.
In the case of `COCCSc1ccc(C(C)NC(=O)Nc2cccnc2)cc1` (stereo unspecified), the “Percent Effect” value is listed as -3.032%.
The value for `CN(C)C(=O)NCc1nnc2n1CCN(Cc1ccsc1)C2` was 3.865%.
Under `CC(C)n1nc(CNc2ncccn2)c2c1CN(S(C)(=O)=O)CC2` stands 3.209%; under `O=C(CCCc1ccccc1)Nc1cnc(N2CCOCC2)nc1`, -16.01%; under `CC(C)CC(C)N(C)C(=O)CCn1cccn1` (stereo unspecified), 9.677%.
With `Cn1cc(Br)c(=O)c(NS(=O)(=O)c2ccc(F)cc2)c1`, the “Percent Effect” value was -3.18%.
The value for `Cn1nccc1-c1nc2c(cc1C(=O)O)CCN(CC1CC1)CC2` was -6.641%.
The value for `O=C(N1CCCC1)N1CCOCC2(C1)CN(c1ccccc1)C(=O)CO2` (stereo unspecified) was 96.63%; that for `Cc1nn2c(N3CCC(C#N)CC3)cc(-c3ccccc3)nc2c1C` was -8.665%; that for `CN(C)c1cc(CNC(=O)c2ccc(=O)[nH]n2)ccn1` was 0.8371%.
Consider `Cc1cnn(CC2CCCN2CC(=O)Nc2cc(C)on2)c1` (stereo unspecified), for which the “Percent Effect” value turned out to be 104.6%.
